Screening data (PubChem)
HSF1 inh = HSF1 inhibition. NIH3T3-HGL HSE-luciferase, MG132-induced, luminescence 8 h; hits give low values. activity change, negative = inhibition, % at 7.5 µM (by protocol). 0.77% of 300,000 active;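 active = more than half of replicate wells show activity change below -50%, luminescence cut by over half; inconclusive = some wells, but at most half, below -50%; inactive = no replicate well below -50%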;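 note: luciferase reports HSF-1 transcriptional activity via heat shock element; 0% = median of DMSO wells and -100% = zero luminescence signal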
DAX1 inh = inhibits human nuclear receptor DAX1. P51843. HEK293 Gal4-DAX1 luciferase reporter, luminescence. inhibition, % at 6.75 µM. 0.99% of 340,000 active. AID 504766;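 active = inhibition above the mean over all tested compounds plus 3 SD, cut at about 4.2% in these data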;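 note: 0% = DAX1-transfected cells with DMSO and 100% = empty-vector control cells with DMSO; inhibition shows as a rise in luminescence from relieved DAX1 repression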
AHR activator = activators of human aryl hydrocarbon receptor | P35869 | AHR-responsive luciferase reporter cells, luminescence | activation, % at 5 µM | 2.5% of 320,000 active | AID 2796; in the data active = activation above about 47%;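 note: 0% = vehicle wells and 100% = reference agonist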
Target sequence (P35869 whole entry, looked up): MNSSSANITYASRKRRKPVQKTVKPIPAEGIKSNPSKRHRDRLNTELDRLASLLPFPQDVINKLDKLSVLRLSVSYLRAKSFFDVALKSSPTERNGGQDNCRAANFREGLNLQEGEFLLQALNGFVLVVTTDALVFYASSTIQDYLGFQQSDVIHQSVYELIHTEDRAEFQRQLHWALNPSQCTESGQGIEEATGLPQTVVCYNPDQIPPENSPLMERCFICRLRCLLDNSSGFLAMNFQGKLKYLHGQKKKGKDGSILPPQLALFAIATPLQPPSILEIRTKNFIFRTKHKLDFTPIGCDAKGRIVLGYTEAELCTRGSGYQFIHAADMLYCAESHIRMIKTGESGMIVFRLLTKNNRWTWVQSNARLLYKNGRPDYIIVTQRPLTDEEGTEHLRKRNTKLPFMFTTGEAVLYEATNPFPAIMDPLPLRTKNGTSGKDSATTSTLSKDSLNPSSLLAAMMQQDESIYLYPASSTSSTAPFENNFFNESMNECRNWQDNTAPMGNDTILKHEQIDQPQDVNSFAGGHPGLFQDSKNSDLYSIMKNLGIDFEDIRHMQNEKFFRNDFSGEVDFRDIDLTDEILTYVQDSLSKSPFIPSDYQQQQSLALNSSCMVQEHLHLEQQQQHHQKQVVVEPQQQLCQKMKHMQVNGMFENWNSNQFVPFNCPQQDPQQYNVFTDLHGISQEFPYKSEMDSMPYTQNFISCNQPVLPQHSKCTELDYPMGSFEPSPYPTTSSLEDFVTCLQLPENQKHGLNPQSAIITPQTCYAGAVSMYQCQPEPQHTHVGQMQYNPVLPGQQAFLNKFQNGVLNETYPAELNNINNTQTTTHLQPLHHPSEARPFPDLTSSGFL
HSF-1 act = increases HSF-1 driven luciferase reporter signal; NIH3T3-HGL HSF-1 luciferase reporter, MG132, 8 h; 100% = twice DMSO control signal; activation, % at 9 µM; 1.7% of 300,000 active; AID 504408;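 active = mean replicate activation of at least 50% with a set share of replicates each reaching 50%; inconclusive = only one of those two conditions met; inactive = mean below 50% and too few replicates reaching it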;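 note: 0% = median of the neutral control wells and 100% = twice that signal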
GAA850 FXN act = activators of GAA850 frataxin (FXN) promoter; 0.56% of 360,000 active; activation, % at 6 µM; HEK293 lucGAA850 FXN promoter luciferase reporter, 24 h; percent of 10 µM SAHA response; AID 540364;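 active = activation above the average of all compounds screened plus 3 SD, cutoff fixed separately per campaign, cut at about 7.5% in these data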;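 note: 0% = DMSO wells and 100% = 10 µM SAHA wells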
* hit, by the source's call. A selection: hits, their analogues and other compounds. The true share with any hit is near 5.4%.

CC(=O)CSc1nc2c(c(=O)[nH]c(=O)n2C)n1Cc1cccc(Br)c1 was read as HSF1 inh 30, DAX1 inh 0, AHR activator -2, HSF-1 act 58* and GAA850 FXN act 5.
Screening COc1ccc(C(=O)NCc2ncccc2C)cc1OC1CCN(C(C)=O)CC1 returned HSF1 inh -8, DAX1 inh 1, AHR activator 0, HSF-1 act 7 and GAA850 FXN act 2.
CN(CC(=O)NCCc1ccc(S(N)(=O)=O)cc1)Cc1ccc(Cl)cc1Cl was read as HSF1 inh 3, DAX1 inh -3, AHR activator -3, HSF-1 act 2 and GAA850 FXN act -2.
CCCC(=O)Nc1c(C(=O)OCC)[nH]c2ccccc12 was read as HSF1 inh 4, DAX1 inh 2, AHR activator 58*, HSF-1 act 1 and GAA850 FXN act -1.
CCOc1ccc(C(=O)c2ccc(OCC)c(N)c2)cc1N was read as HSF1 inh 10, DAX1 inh 0, AHR activator 60*, HSF-1 act 19 and GAA850 FXN act 4.
`COc1cc(C(=O)N/N=C/c2ccccn2)cc(OC)c1OC` gave HSF1 inh -13, DAX1 inh 1, AHR activator 15, HSF-1 act -7 and GAA850 FXN act 1.
`O=C(NC12CC3CC(CC(C3)C1)C2)N1CCN(C(=O)C2CCCO2)CC1` (centres undefined) gave HSF1 inh -54*, DAX1 inh 0, AHR activator 0, HSF-1 act -64 and GAA850 FXN act 5.
Screening S=C(NCc1ccco1)N1CCN(c2ccccc2Cl)CC1 returned HSF1 inh 46, DAX1 inh -1, AHR activator 0, HSF-1 act 70* and GAA850 FXN act 1.
`Cc1csc2nc(O)c(C(=O)NC3CCCCC3C)c(=O)n12` (centres undefined) gave HSF1 inh 1, DAX1 inh 0, AHR activator 5, HSF-1 act 8 and GAA850 FXN act 1.
Screening O=C1CCC/C1=C/Nc1ccc2c(c1)OCO2 returned HSF1 inh -10, DAX1 inh 0, AHR activator 73*, HSF-1 act -3 and GAA850 FXN act -1.
C/C=C/c1ccc(OCC(=O)Nc2ccncc2)c(OC)c1 was read as HSF1 inh -3, DAX1 inh -3, AHR activator 1, HSF-1 act -12 and GAA850 FXN act 1.
`O=C(/C=C/c1ccc2c(c1)OCO2)N1CCOCC1` gave HSF1 inh 8, DAX1 inh 0, AHR activator 55*, HSF-1 act -11 and GAA850 FXN act 2.
Screening CN(C)C(=C(C#N)C#N)N1CCN(c2ccc(Cl)c(Cl)c2)CC1 returned HSF1 inh 2, DAX1 inh 0, AHR activator 62* and GAA850 FXN act 2.
For O=C1C2CCCCC2C(=O)N1Cc1ccccc1 (centres undefined) the results were HSF1 inh 20, DAX1 inh 0, AHR activator 2, HSF-1 act 68* and GAA850 FXN act 2.
`CCCSc1nc2cc(S(=O)(=O)N3CCOCC3)ccc2n1CC` gave HSF1 inh 3, DAX1 inh 0, AHR activator 8, HSF-1 act 9 and GAA850 FXN act 2.
For CC/C(O)=C1\C(=O)CC(c2ccccc2)CC1=NCCC(=O)O (centres undefined) the results were HSF1 inh -5, DAX1 inh -1, AHR activator -2, HSF-1 act -13 and GAA850 FXN act 1.
Screening CCOC(=O)c1ccc2[nH]c3ccccc3c2c1 returned HSF1 inh 21, DAX1 inh 8.0*, AHR activator -1, HSF-1 act 47 and GAA850 FXN act 3.
`Cc1cccc(NC(=O)c2ccccc2O)c1C` gave HSF1 inh 68, DAX1 inh 1, AHR activator 38, HSF-1 act 124* and GAA850 FXN act 3.
CCn1c(NCc2c[nH]c3ccccc23)nc2ccccc21 was read as HSF1 inh 3, DAX1 inh 0, AHR activator 48*, HSF-1 act 24 and GAA850 FXN act 1.
For CCOC(=O)N/N=C\c1ccccc1OC/C=C/c1ccccc1 the results were HSF1 inh 23, DAX1 inh 0, HSF-1 act 55* and GAA850 FXN act 4.
Screening Cc1ccccc1C1CC(c2ccccc2OC(F)F)Nc2ncnn21 (centres undefined) returned HSF1 inh 7, DAX1 inh -1, AHR activator 0, HSF-1 act 15 and GAA850 FXN act 0.
Cc1cc(NC(=O)CSCC(=O)Nc2cc(C(F)(F)F)ccc2N2CCOCC2)no1 was read as DAX1 inh 0, AHR activator 0 and GAA850 FXN act 1.
For CCc1nc2c(OCCC3CCCCC3)cccn2c1N(C)C(=O)c1ccccc1F the results were GAA850 FXN act 0.
Screening COc1ccc(C(=O)Oc2ccc(C(C)=O)cc2)c(OC)c1 returned HSF1 inh 25, DAX1 inh 1, AHR activator 4, HSF-1 act 60* and GAA850 FXN act 4.
`Nc1ccccc1C#Cc1ccccc1` gave HSF1 inh 5, DAX1 inh 3, AHR activator 21, HSF-1 act 11 and GAA850 FXN act 3.
Screening C/C(=N\Nc1ccc(C)c(Cl)c1)c1ccncc1 returned HSF1 inh 2, DAX1 inh -1, AHR activator 23, HSF-1 act 19 and GAA850 FXN act 0.
Screening N#Cc1c2c(c(Nc3ccc(O)cc3)n3c1nc1ccccc13)CCC2 returned HSF1 inh 30, DAX1 inh -2, AHR activator 5, HSF-1 act 66* and GAA850 FXN act -1.
C/C(=N\Nc1ccc2nncn2n1)c1ccc(Cl)s1 was read as HSF1 inh -5, AHR activator 35, HSF-1 act 5 and GAA850 FXN act 1.
`COc1ccc(CN2C(=O)C(CC(=O)NCc3ccco3)CC(C(=O)N(C(C)C)C(C)C)=C2C)cc1` (centres undefined) gave DAX1 inh 0 and GAA850 FXN act -1.
`O=C(Nc1ccc(OC(F)(F)F)cc1)c1ccc2ccccc2n1` gave HSF1 inh 10, DAX1 inh 0, AHR activator 47*, HSF-1 act 32 and GAA850 FXN act 3.
For CC1(O)c2ccccc2C(=O)N1CCc1ccccc1F (centres undefined) the results were HSF1 inh 2, DAX1 inh 2, AHR activator 76*, HSF-1 act 15 and GAA850 FXN act 3.
For COCCOC(=O)C1=C(C)NC(C)=C(C(=O)OCCOC)C1/C=C/c1ccccc1OC the results were HSF1 inh 47, DAX1 inh 1, AHR activator 25, HSF-1 act 77* and GAA850 FXN act 1.
